Inconclusive results are not listed. Values without a mark were called inactive. Activity calls are given as the source filed them. Calls follow the shape of the full dose curve.
% is scaled to controls: 0 for no effect and ±100 for the full control effect; potency is read from the fitted curve at half-maximal effect.

This experiment can be described thus: p53 small molecule agonists, cell-based qHTS assay with rat liver microsomes: qHTS cell viability counter screen (AID 1963580). Also: nearly all actives have a fitted effect of over 45% in size. As to conditions: p53RE-bla HCT-116 + rat microsomes, ATP viability, 16 h; series mostly up to 66 µM; activity change, negative = cytotoxicity: at the top concentration. From the text:
National Center for Advancing Translational Sciences [NCATS]
Division of Preclinical Innovation [DPI]
U.S. Environmental Protection Agency [EPA]
National Institutes of Environmental Health Sciences [NIEHS]
National Toxicology Program [NTP]
U.S. Food and Drug Administration [FDA]
p53, a tumor suppressor protein, is activated following cellular insult, including DNA damage and other cellular stresses. The activation of p53 regulates cell fate by inducing DNA repair, cell cycle arrest, apoptosis, or cellular senescence. The activation of p53, therefore, is a good indicator of DNA damage and other cellular stresses. The CellSensor p53RE-bla HCT-116 cell line contains a stably integrated beta-lactamase reporter gene under control of the p53 response elements. The activation of the reporter gene under culture conditions can be detected by fluorescence intensity. This cell line was used to screen the Tox21 10K compound library in the condition of presence of rat liver microsomes and to identify agonists that activate the p53 signaling pathway after in vitro metabolic activation (Ooka et al., Archive of Toxicology 96:1975-1987, 2022). The cytotoxicity of the Tox21 compound library against the p53 RE-bla HCT-116 cell line was tested in parallel by measuring the intra cellular ATP content in the same wells.
Tox21 Assay Protocol Summary:
The p53RE-bla cells were dispensed at 4,000cells/3ul/well in 1536-well black-clear bottom plates. After the assay plates were incubated at 37 C, 5% CO2 incubator for 5 hours, 23 nL of compounds dissolved in DMSO, positive controls or DMSO only was transferred to the assay plate. Following compound addition, 3 uL of rat liver microsomes (Molecular Toxicology, Boone, NC) at final concentration of 0.5 mg/mL and 1uL of B-Nicotinamide adenine dinucleotide 2'-phosphate (NADPH) at final concentration of 0.5 mg/mL were transferred to the assay plate. The plates were incubated at 37 C for 16 hours. 1 uL of LiveBLAzer detection mixture was added to each well and the plates were incubated at room temperature in the dark for 2 h. Fluorescence intensity at 460 and 530 nm emission and 405 nm excitation were measured by an Envision plate reader. For cell viability readout that measures cytotoxicity, 4 ul/well of CellTiter-Glo reagent was added into the assay plates using a Flying Reagent Dispenser. After 30 min incubation at room temperature, the luminescence intensity in the plates was measured using a ViewLux plate reader.
On to `CCOB(OCC)OCC`, for which the “activity change, negative = cytotoxicity” value is -0.686%.
Turning to `CC(C)(c1ccccc1)c1ccccc1`, the “activity change, negative = cytotoxicity” value is -8.23%.
Consider `CCCCCCCCCCCCSCCOCCO`, for which the “activity change, negative = cytotoxicity” value was 0.554% [at 30.3 µM].
Turning to `COC(=O)Nc1nc2ccc(C(=O)c3cccs3)cc2[nH]1`, the “activity change, negative = cytotoxicity” value is 29.8% [at 30.3 µM].
On to `C=C(C)C(=O)OCCOCCOC(=O)C(=C)C`, for which the “activity change, negative = cytotoxicity” value is -8.52%.
Still for that read-out and setting: as for `OCCCCCO`, the figure is 1.53%; as for `CC(C)(C)c1ccc(N)cc1`, -0.949%; as for `COC(=O)C1=C(C)NC(C)=C(C(=O)OCC(C)=O)C1c1ccccc1[N+](=O)[O-]` (stereo not given), 4.13% [at 30.3 µM].
For the molecule `CC(C)COC(=O)/C=C/c1ccccc1`, the “activity change, negative = cytotoxicity” value is -0.893%.
Take `C1CCC(C(CC2CCCCN2)C2CCCCC2)CC1` (stereo not given): the “activity change, negative = cytotoxicity” value is -6.17% [at 30.3 µM].
As for `Nc1ncn([C@H]2C[C@H](O)[C@@H](CO)O2)c(=O)n1`, the “activity change, negative = cytotoxicity” value was 6.02% [at 30.3 µM].
The same measure, in the same setting: under `CCC(C)O` (stereo not given) stands -0.386%.
On the same count and under the same terms, as for `CC(C)(Cc1c[nH]c2ccccc12)NCC(O)COc1ccccc1C#N` (stereo not given), the figure is -4.42% [at 30.3 µM]; as for `NC(=O)N(O)[C@@H]1COc2cc(OCc3ccccc3)ccc21`, 1.02%.
With `C[C@H](CCC(=O)O)[C@H]1CC[C@H]2[C@@H]3CC[C@@H]4C[C@H](O)CC[C@]4(C)[C@H]3CC[C@]12C`, the Potency result was “inactive”.
`S=C(S)NCCNC(=S)S`: the “activity change, negative = cytotoxicity” value is 3.9%.
With `CCCCCOC(=O)COc1cc(N2C(=O)C3=C(CCCC3)C2=O)c(F)cc1Cl`, the “activity change, negative = cytotoxicity” value is -8.21%.
Still for that read-out and setting: under `CN(C/C=C/C#CC(C)(C)C)Cc1cccc2ccccc12` stands 5.69% [at 30.3 µM]; under `Nc1ccc(-c2ccc(F)cc2)cc1`, 8.54%.
With `C[Si](C)(C)O[Si](O)(O)O`, the “activity change, negative = cytotoxicity” value was 10.6%.
Same read-out and setting: under `CNCC(O)c1ccc(O)c(O)c1` (stereo not given) stands 0.626% [at 30.3 µM].
On to `Cc1cc(O)c(C(C)C)cc1Cl`, for which the Potency result is “inactive”.
Take `COc1cc(C)cc(O)c1`: the “activity change, negative = cytotoxicity” value is 0.0502%.
As for `CC(C(O)c1ccccc1)N(C)CCOC(c1ccccc1)c1ccccc1` (stereo not given), the “activity change, negative = cytotoxicity” value was -6.66% [at 30.3 µM].
For the molecule `CCCCCCOc1ccccc1C(N)=O`, the “activity change, negative = cytotoxicity” value is 3.6% [at 30.3 µM].
Still for that read-out and setting: under `Cc1cc(O)c2c(O)c3c(O)cccc3cc2c1` stands 0% [at 30.3 µM]; under `CNCCCC1c2ccccc2C=Cc2ccccc21`, -10% [at 30.3 µM]; under `C1CCC2(CCCCO2)OC1`, 6.95%.
On the same count and under the same terms, under `OC1CCCCC1c1ccccc1` (stereo not given) stands 0%; under `COc1cc(NC(C)CCCN)c2ncccc2c1` (stereo not given), -1.11% [at 30.3 µM].
Same read-out and setting: as for `CC1=C(O)C(=O)CO1`, the figure is 0.0817%.
Consider `NNC(=O)OCc1ccccc1`, for which the “activity change, negative = cytotoxicity” value was 0.252%.
On the same count and under the same terms, under `CCc1ccc(C)cc1` stands 2.85%.
`CCC(C)COC(C)=O` (stereo not given): the “activity change, negative = cytotoxicity” value was 3.19%.
On the same count and under the same terms, under `C/C(C=O)=C\c1ccccc1` stands 0.247%.
As for `CCCc1c(OCCCOc2ccc(OCC(=O)O)cc2)ccc(C(C)=O)c1O`, the Potency was 40.8 µM (active).
For the molecule `OCCOc1cccc(OCCO)c1`, the “activity change, negative = cytotoxicity” value was -0.391%.
Turning to `O=C1[C@@H]2[C@H]3CC[C@H](C3)[C@@H]2C(=O)N1CCCCN1CCN(c2ncccn2)CC1`, the “activity change, negative = cytotoxicity” value was -0.179% [at 30.3 µM].
The same measure, in the same setting: as for `O=C(CC(=O)c1ccccc1)c1ccccc1`, the figure is -17.4%.
For the molecule `Nc1ccc(O)c(N)c1`, the “activity change, negative = cytotoxicity” value is 4.48%.

For the origin of these results see PubChem BioAssay (Tox21).
